For some assays here: Entries with a potency or affinity are not part of this list.

Common to all, as to design: scale not given: direction of the effect not stated beside the values
Assay [1] has as its target Protein translocase subunit SecA (Escherichia coli (strain K12)) (UniProt P10408). Put plainly: Assay to Identify E. coli SecA ATPase Inhibitors. As to conditions: 30 µM. It is filed as functional.
In assay [2] the target is T1, Ubiquitin-activating enzyme e1, putative (Leishmania donovani (strain BPK282A1)) (UniProt E9BSI1).
T1 sequence (whole entry): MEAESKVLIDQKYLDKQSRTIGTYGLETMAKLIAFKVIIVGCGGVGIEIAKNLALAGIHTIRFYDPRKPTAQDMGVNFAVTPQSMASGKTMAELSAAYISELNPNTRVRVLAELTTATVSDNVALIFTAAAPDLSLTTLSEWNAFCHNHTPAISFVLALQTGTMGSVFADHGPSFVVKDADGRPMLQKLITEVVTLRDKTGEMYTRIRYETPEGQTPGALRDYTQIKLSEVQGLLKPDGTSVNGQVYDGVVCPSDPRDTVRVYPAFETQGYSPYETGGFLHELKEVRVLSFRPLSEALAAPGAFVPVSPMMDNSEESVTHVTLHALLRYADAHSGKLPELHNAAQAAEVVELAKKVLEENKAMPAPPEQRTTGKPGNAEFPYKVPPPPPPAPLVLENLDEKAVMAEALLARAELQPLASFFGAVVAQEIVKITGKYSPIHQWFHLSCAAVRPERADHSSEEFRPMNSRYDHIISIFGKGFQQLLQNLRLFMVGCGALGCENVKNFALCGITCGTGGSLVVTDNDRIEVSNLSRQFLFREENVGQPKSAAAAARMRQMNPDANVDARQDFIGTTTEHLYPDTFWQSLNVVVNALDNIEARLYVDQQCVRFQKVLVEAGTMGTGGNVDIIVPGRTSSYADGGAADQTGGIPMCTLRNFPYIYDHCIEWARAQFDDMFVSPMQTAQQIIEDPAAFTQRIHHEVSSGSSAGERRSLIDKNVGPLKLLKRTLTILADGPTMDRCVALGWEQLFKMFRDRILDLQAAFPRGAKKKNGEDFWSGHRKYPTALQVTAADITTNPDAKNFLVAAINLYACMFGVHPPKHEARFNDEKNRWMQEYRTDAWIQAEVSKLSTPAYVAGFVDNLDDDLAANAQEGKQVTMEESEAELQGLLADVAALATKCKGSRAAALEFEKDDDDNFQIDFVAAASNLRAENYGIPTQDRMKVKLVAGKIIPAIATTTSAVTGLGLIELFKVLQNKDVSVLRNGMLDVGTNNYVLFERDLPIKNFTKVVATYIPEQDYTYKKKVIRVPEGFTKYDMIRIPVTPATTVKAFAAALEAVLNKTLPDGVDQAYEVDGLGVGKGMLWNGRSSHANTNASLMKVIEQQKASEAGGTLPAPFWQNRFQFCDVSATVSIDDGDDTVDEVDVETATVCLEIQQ
Nature of the assay: Leishmania donovani Ubiquitin Activating Enzyme (LdE1). It is filed as functional. The settings on record: 30 µM.

The target in assay [3] is AMP-activated protein kinase, AMPK (Homo sapiens) (UniProt P54646+O43741+P54619+Q9UGJ0+Q9Y478+Q13131+Q9UGI9). Nature of the assay: AMP-dependent Kinase enzyme assay. An in vitro enzyme assay that detects ADP turnover that is directly proportional to AMPK activity. This uses naive AMPK that is activated during the assay with MK-8722. It is filed as functional. The settings on record: 30 µM.

Assay [4] deals with Sialic acid-binding Ig-like lectin 9 (Homo sapiens) (UniProt Q9Y336). Put plainly: Hs-Siglec9 ALPHAscreen SOP 20170721. The settings on record: 10 µM. On the technique in general: In Alpha technology, singlet oxygen from a donor bead excites a nearby acceptor bead.
Assay [5] concerns Trypanosoma cruzi. Put plainly: Trypanosoma cruzi phosphomannomutase and mannose-1-phosphate guanylyltransferase assay. It is filed as functional. The settings on record: 10 µM.
The target in assay [6] is T2, Arginase-2, mitochondrial (Homo sapiens) (UniProt P78540).
T2 sequence (whole entry): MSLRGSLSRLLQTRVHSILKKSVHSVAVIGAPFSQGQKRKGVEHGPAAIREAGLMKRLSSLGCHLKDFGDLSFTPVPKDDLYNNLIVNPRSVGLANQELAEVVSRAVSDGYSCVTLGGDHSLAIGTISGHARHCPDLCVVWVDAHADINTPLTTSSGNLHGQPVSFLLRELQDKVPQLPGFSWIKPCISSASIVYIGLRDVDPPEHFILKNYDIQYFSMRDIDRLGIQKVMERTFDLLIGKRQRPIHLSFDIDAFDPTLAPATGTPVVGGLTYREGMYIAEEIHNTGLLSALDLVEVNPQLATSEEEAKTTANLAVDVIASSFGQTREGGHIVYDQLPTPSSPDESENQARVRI
Put plainly: in vitro enzyme assay to detect the production of urea directly proportional to the activity of Arginase II. Further: in the data most compounds retested in dose-response had high values. It is filed as functional. The settings on record: 33.3 µM.

Assay [7] concerns the target T3, Proteasome subunit beta (Trypanosoma cruzi) (UniProt O96673).
T3 sequence (whole entry): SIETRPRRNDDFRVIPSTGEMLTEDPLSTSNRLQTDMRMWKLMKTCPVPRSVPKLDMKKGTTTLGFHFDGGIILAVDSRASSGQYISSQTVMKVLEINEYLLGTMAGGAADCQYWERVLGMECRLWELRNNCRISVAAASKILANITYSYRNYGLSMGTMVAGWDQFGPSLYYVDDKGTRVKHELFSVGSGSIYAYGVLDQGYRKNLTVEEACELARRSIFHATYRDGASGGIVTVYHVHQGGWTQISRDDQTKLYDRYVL
Nature of the assay: Trypanosoma cruzi proteasome chymotrypsin-like activity (TcProtChymo) assay. Further: in the data most compounds retested in dose-response had high values. The settings on record: 9.37 µM. Type of assay: functional.

For assay [8], the species on record is Homo sapiens. Nature of the assay: To identify inhibition of the IFN signalling (Jak-Stat) pathway via expression of an eGFP reporter gene under the control of an IFN-stimulated response element (ISRE) containing MxA promoter. It is filed as functional. The settings on record: 30 µM.
For assay [9], the target named is T4, Tyrosyl-tRNA synthetase, putative (Trypanosoma cruzi (strain CL Brener)) (UniProt Q4DSP6).
T4 sequence (whole entry): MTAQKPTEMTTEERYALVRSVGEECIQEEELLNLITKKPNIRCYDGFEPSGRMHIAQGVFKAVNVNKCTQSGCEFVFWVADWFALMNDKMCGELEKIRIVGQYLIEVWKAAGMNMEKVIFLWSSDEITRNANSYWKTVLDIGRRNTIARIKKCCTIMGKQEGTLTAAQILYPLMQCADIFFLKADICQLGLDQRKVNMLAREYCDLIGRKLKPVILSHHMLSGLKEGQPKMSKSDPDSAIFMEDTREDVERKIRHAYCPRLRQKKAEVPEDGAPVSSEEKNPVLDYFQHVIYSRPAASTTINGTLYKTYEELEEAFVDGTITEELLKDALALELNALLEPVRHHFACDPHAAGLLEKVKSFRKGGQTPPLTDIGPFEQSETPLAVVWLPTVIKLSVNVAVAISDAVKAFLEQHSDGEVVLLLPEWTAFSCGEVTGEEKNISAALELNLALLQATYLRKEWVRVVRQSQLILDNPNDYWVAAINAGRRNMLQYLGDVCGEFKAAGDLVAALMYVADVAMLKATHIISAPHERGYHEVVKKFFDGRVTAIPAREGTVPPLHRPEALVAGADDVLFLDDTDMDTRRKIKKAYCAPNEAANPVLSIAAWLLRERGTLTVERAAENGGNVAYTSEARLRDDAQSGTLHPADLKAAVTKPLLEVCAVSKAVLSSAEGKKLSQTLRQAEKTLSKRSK
Put plainly: Trypanosoma cruzi tyrosyl tRNA synthetase (TcYRS) _High Tyrosine SOP. Further: in the data most compounds retested in dose-response had high values. It is filed as functional. The settings on record: 30 µM.

Assay [10] addresses T4, Tyrosyl-tRNA synthetase, putative (Trypanosoma cruzi (strain CL Brener)). Nature of the assay: Trypanosoma cruzi tyrosyl tRNA synthetase (TcYRS) SOP. Type of assay: functional. The settings on record: 30 µM.
Assay [11] has as its target Chromo domain-containing protein 1 (Saccharomyces cerevisiae (strain ATCC 204508 / S288c) (Baker's yeast)) (UniProt P32657). Put plainly: ScCHD-1 Enzyme Inhibition Assay. Further: in the data most compounds retested in dose-response had high values. The settings on record: 30 µM. It is filed as functional.

Chain of Protein translocase subunit SecA (Escherichia coli (strain K12)) (P10408 whole entry): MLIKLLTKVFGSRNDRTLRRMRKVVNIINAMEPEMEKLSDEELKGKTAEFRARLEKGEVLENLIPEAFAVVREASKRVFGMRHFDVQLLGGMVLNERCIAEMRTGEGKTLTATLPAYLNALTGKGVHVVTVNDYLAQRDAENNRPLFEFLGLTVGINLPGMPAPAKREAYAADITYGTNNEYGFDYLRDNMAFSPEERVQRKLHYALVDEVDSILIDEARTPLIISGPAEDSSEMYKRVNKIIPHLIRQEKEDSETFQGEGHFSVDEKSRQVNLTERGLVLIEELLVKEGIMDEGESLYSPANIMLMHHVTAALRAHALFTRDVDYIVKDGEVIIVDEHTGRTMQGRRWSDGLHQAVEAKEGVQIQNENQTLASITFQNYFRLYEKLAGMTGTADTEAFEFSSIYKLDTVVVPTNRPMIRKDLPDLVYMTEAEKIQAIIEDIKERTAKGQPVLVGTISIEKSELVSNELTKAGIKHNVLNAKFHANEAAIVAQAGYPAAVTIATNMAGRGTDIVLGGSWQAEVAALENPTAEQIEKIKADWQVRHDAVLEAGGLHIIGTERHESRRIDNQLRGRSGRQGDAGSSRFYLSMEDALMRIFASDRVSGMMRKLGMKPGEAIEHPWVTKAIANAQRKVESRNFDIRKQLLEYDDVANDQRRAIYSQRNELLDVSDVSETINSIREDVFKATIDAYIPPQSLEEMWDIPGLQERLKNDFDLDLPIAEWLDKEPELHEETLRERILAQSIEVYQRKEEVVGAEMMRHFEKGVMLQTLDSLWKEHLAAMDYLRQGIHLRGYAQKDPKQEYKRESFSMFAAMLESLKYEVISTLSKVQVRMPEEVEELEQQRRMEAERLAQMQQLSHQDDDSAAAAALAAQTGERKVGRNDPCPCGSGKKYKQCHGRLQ
Chain of Chromo domain-containing protein 1 (Saccharomyces cerevisiae (strain ATCC 204508 / S288c) (Baker's yeast)) (P32657 whole entry, the tested form may be a part): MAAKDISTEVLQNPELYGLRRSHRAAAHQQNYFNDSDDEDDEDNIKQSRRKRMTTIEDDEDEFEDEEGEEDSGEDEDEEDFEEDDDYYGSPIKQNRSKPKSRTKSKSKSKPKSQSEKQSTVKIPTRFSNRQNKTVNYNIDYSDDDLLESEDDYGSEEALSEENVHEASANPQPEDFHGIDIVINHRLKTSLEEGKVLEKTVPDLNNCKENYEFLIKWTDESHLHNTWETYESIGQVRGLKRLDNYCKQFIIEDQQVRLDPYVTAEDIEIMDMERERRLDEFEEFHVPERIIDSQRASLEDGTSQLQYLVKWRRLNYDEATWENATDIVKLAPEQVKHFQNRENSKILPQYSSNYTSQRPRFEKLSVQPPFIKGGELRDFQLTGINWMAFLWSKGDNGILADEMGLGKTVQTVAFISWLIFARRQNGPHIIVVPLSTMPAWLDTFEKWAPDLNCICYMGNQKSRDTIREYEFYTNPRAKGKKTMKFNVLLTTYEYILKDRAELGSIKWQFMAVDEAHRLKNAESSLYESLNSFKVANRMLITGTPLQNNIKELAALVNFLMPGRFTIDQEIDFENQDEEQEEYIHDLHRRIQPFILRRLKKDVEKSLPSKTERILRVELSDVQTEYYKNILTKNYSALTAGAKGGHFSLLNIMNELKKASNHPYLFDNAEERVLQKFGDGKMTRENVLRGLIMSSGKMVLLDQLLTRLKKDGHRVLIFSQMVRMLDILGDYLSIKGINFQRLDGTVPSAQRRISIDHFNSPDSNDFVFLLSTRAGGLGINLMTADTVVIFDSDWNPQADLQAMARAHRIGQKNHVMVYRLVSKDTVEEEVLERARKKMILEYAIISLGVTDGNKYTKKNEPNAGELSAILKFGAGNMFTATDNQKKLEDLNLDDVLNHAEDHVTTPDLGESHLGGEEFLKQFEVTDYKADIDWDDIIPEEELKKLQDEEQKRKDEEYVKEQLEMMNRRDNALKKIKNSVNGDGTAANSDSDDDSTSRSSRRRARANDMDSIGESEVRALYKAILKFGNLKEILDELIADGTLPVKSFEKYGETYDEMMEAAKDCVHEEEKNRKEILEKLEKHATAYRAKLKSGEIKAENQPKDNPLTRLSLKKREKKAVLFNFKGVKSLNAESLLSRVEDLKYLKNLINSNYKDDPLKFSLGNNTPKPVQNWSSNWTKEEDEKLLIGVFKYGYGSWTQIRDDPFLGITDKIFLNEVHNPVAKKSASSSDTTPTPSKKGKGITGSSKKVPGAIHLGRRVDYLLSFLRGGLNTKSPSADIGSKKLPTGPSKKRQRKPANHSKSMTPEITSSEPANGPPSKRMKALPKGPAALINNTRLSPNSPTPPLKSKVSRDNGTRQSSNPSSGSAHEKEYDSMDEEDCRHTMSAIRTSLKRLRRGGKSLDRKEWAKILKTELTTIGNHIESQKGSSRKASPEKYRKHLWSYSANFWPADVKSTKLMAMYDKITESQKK
Chain of Sialic acid-binding Ig-like lectin 9 (Homo sapiens) (Q9Y336 whole entry): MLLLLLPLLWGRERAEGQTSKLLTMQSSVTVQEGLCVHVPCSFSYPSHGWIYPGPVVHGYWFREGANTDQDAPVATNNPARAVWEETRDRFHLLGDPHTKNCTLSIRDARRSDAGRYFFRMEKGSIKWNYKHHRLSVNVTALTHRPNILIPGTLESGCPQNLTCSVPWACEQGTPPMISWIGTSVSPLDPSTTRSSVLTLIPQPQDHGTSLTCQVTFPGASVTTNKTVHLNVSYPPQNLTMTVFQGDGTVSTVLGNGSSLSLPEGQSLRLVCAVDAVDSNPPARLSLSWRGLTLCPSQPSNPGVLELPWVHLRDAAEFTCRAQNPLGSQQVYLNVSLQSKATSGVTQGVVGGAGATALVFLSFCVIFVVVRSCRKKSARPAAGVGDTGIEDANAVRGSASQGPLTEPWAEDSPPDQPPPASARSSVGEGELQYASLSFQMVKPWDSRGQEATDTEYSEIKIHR

With `Cc1noc([C@@]23CCO[C@@H]2CCN(C(=O)c2sccc2C)C3)n1`, the Percent Effect in [1] is -3.07%; in assay [2], 5.33%; in assay [3], 2.33%; in assay [4], -2.88%; in [5], 2.12%; in assay [6], -46.1%. For the same compound, the Percent Effect in [7] came out at 0.513%; in assay [8], 1.48%; in [9], 1.04%; in assay [10], 0%; in assay [11] it was 1.44%.

As to `COCC1CCN(C(=O)c2cccc(S(=O)(=O)NCC3(C)COC3)c2)C1` (stereo not given), the Percent Effect is -8.36% in assay [1]; 5.41% in assay [2]; 0.667% in [3]; 24.4% in assay [4]; 1.07% in assay [5]; 3.23% in assay [6]. The Percent Effect in assay [7] was 1.63%; in [8] it was 9.82%; in assay [9] it was 6.45%; in assay [10], 13.6%; in assay [11], -4.61%.

For the compound `CCc1ncc2c(n1)CN(Cc1nc(-c3ccccn3)no1)CC2`, the Percent Effect in assay [1] was -8.41%; in assay [2], 15.8%; in assay [3], -29.3%; in assay [4], 15.4%; in assay [5] it was 11.7%; in [6], 1.44%. Also, the Percent Effect is 2.79% in [7]; -20.6% in [8]; 15.3% in assay [9]; 25.9% in assay [10]; -10.3% in assay [11].

Consider `Cc1[nH]nc2ncc(C(=O)N3CCN(CC(C)C)CC3)cc12`, for which the Percent Effect in assay [1] is -2.98%; in assay [2], 15.8%; in [3] it was 10.4%; in assay [4], -2.95%; in assay [5], 7.56%; in assay [6], -3.24%. The Percent Effect in [7] was 7.36%; in assay [8], -2.6%; in assay [9], 8.37%; in assay [10], 23.5%; in [11], -7.62%.

On to `O=C1NC(c2ccccc2)=N[C@@]12CC[C@@H]1CN(Cc3ccco3)C[C@@H]12`, for which the Percent Effect is -0.246% in assay [1]; 5.33% in [2]; 1.87% in assay [3]; -5.18% in assay [4]; 2.32% in assay [5]; -47.5% in assay [6]. In addition, the Percent Effect was -0.513% in assay [7]; 4.89% in assay [8]; 2.08% in assay [9]; -5% in assay [10]; -2.32% in assay [11].

Consider `Cc1cc(CN2CCN(C(=O)C(C)C)[C@@H]3CS(=O)(=O)C[C@@H]32)ccc1F`, for which the Percent Effect is -4.05% in [1]; 6.94% in assay [2]; -6.22% in assay [3]; -3.08% in [4]; -0.486% in assay [5]; 5.3% in assay [6]. The Percent Effect in assay [7] is 14.7%; in [8], -3.72%; in [9], 7.37%; in assay [10], 12.8%; in [11] it was -2.86%.

Turning to `CCO[C@@H]1CO[C@@]2(CCCN(C(=O)COc3ccccc3OC)C2)C1`, the Percent Effect was 2.9% in assay [1]; 18.2% in assay [2]; 3.83% in assay [3]; -2.8% in assay [4]; 0.888% in assay [5]; 8.39% in assay [6]. The Percent Effect in assay [7] was 8.7%; in assay [8], 25.1%; in assay [9], 6.35%; in assay [10] it was 16.7%; in assay [11], -9.93%.

Turning to `CCN(CCNC(=O)c1ccccc1Br)C1CC1`, the Percent Effect in assay [1] is -1.99%; in assay [2], -6.33%; in assay [3] it was -0.476%; in [4], -1.28%; in assay [5], -0.923%; in assay [6], 7.53%. For the same compound, the Percent Effect was 10.3% in assay [7]; 5.43% in assay [8]; 1.04% in [9]; -10.1% in assay [10]; -18% in assay [11].

Consider `Cc1cnn(C2CCCN(C(=O)Cc3cn4ccccc4n3)C2)c1` (stereo not given), for which the Percent Effect was -5.24% in assay [1]; 19% in assay [2]; -2.41% in assay [3]; -0.453% in assay [4]; -0.103% in assay [5]; -1.5% in [6]. Also, the Percent Effect in [7] is 11.8%; in assay [8], 4.05%; in assay [9], 1.04%; in assay [10], 17.7%; in assay [11], -26.5%.

In the case of `CNc1nc2c(c(C(=O)N3CCCC3)n1)CN(Cc1nccn1C)CC2`, the Percent Effect in [1] is -4.21%; in [2], 16.4%; in assay [3] it was -8.14%; in assay [4], 7.16%; in assay [5], 2.38%; in assay [6], -2.79%. The Percent Effect was 19.4% in assay [7]; 8.05% in assay [8]; 7.29% in assay [9]; 8.64% in assay [10]; -2.56% in [11].

The values above are taken from ChEMBL document CHEMBL3988442, “University of Dundee, Small-Polar-MMV Screening Library” (2021).
